Test in all cases: NCI-60 one-dose screen, 48 h (100 = growth as untreated, 0 = no growth, -100 = all killed)
One assay has as its system RPMI-8226 leukemia. To be noted: 10 µM.
A further assay deals with OVCAR-8 ovarian. To be noted: 10 µM.
The next assay relates to OVCAR-5 ovarian. To be noted: 10 µM.
The test system of another assay is OVCAR-4 ovarian. To be noted: 10 µM.
The test system of another assay is SK-OV-3 ovarian. To be noted: 10 µM.
The next assay relates to IGROV1 ovarian. To be noted: 10 µM.
For the next assay, the system named is OVCAR-3 ovarian. To be noted: 10 µM.
For another assay, the system named is HS 578T breast. To be noted: 10 µM.
The next assay has as its system NCI/ADR-RES ovarian. To be noted: 10 µM.
The next assay concerns T-47D breast. To be noted: 10 µM.
For the next assay, the system named is BT-549 breast. To be noted: 10 µM.
Another assay deals with SW-620 colon. To be noted: 10 µM.
Another assay relates to MCF7 breast. To be noted: 10 µM unless noted.
Another assay has as its system HCT-116 colon. To be noted: 10 µM.
The subject of a further assay is HCC-2998 colon. To be noted: 10 µM.
The subject of the next assay is KM12 colon. To be noted: 10 µM.
A further assay concerns MDA-MB-435 melanoma. To be noted: 10 µM.

The structures appear in SMILES notation. About 83,000 compounds went through this panel and 20% of them were active in at least one assay; those are over-represented in the sample as a whole.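 Testing used 96-well plates and a 48-hour single-concentration exposure. Example: -40 means 40% of the starting cells died.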 Values without a mark were called inactive. Active and inactive are the calls of the source. Rule for the calls: active = growth percent below 10; inactive = the rest.

With `COc1cc(/C=C/C(=O)c2ccccc2)cc(OC)c1OC`, the growth with RPMI-8226 leukemia is 24.3%; with OVCAR-8 ovarian, 59.8%; in the assay with OVCAR-5 ovarian, 66.6%; in the assay with OVCAR-4 ovarian, 65%; in the assay with SK-OV-3 ovarian, 79%; with IGROV1 ovarian, 98.6%. The growth is 59% with OVCAR-3 ovarian; 106% in the assay on HS 578T breast; 43.1% in the assay with NCI/ADR-RES ovarian; 91.4% in the assay on T-47D breast; 72% in the assay on BT-549 breast; 12.3% with SW-620 colon. Besides, the growth in the assay with MCF7 breast was 9.65% (active); in the assay on HCT-116 colon, 20.6%; in the assay with HCC-2998 colon, 94.3%; in the assay on KM12 colon it was 12.6%.

With `CC1CCC2C(C)(C)C3CC12CC1OC13C` (stereo not drawn), the growth is 108% in the assay on RPMI-8226 leukemia; 105% with OVCAR-8 ovarian; 105% in the assay with OVCAR-5 ovarian; 99.3% in the assay on OVCAR-4 ovarian; 103% with SK-OV-3 ovarian; 114% in the assay with IGROV1 ovarian. The growth is 110% in the assay on OVCAR-3 ovarian; 103% in the assay with HS 578T breast; 107% with NCI/ADR-RES ovarian; 99.3% with T-47D breast; 107% with BT-549 breast; 107% in the assay with MDA-MB-435 melanoma. The growth with SW-620 colon was 98.8%; with MCF7 breast, 102%; in the assay with HCT-116 colon, 101%; in the assay on HCC-2998 colon it was 127%; in the assay with KM12 colon, 111%.

On to `c1c(-c2cc(C3CC3)[nH]n2)n[nH]c1C1CC1`, for which the growth with RPMI-8226 leukemia was 105%; in the assay with OVCAR-8 ovarian it was 102%; in the assay with OVCAR-5 ovarian, 93.6%; in the assay with OVCAR-4 ovarian, 109%; with SK-OV-3 ovarian it was 96.2%; in the assay on IGROV1 ovarian, 111%. Besides, the growth in the assay on OVCAR-3 ovarian was 117%; in the assay on HS 578T breast, 101%; in the assay with NCI/ADR-RES ovarian it was 98.8%; in the assay on BT-549 breast, 94%; in the assay with MDA-MB-435 melanoma, 109%; in the assay with SW-620 colon, 102%. For the same molecule, the growth with MCF7 breast was 92.8%; with HCT-116 colon it was 83.6%; with HCC-2998 colon it was 102%; in the assay with KM12 colon, 109%.

Consider `CC(C)(C)n1nc(C2CC2)c(Br)c1NC(=O)c1ccccc1F`, for which the growth was 96.7% in the assay with RPMI-8226 leukemia; 101% in the assay with OVCAR-8 ovarian; 104% in the assay with OVCAR-5 ovarian; 87.1% in the assay with OVCAR-4 ovarian; 94.5% in the assay with SK-OV-3 ovarian; 99.3% in the assay on IGROV1 ovarian. The growth in the assay with OVCAR-3 ovarian was 117%; in the assay with HS 578T breast, 94.9%; in the assay on NCI/ADR-RES ovarian it was 103%; in the assay on T-47D breast, 108%; in the assay on BT-549 breast, 110%; in the assay with MDA-MB-435 melanoma it was 102%. In addition, the growth with SW-620 colon was 105%; in the assay on MCF7 breast, 95.7%; in the assay on HCT-116 colon it was 109%; with HCC-2998 colon, 106%; in the assay with KM12 colon, 98.5%.

As for `COCCCNC(=O)c1nnn2c1nc(N)c1cc(Cl)ccc12`, the growth in the assay with RPMI-8226 leukemia is 96.9%; in the assay with OVCAR-8 ovarian it was 103%; in the assay on OVCAR-5 ovarian it was 109%; in the assay on OVCAR-4 ovarian, 90.7%; in the assay on SK-OV-3 ovarian, 79.2%; with IGROV1 ovarian, 78.6%. Also, the growth with OVCAR-3 ovarian was 81.1%; in the assay with HS 578T breast, 90.4%; in the assay on NCI/ADR-RES ovarian, 93.9%; with T-47D breast, 79%; in the assay with BT-549 breast, 79.2%; with MDA-MB-435 melanoma it was 10.9%. The growth is 81% in the assay on SW-620 colon; 73.4% in the assay on MCF7 breast; 77.6% with HCT-116 colon; 89.4% with HCC-2998 colon; 50.2% in the assay with KM12 colon.

With `COc1cc(C(N)=O)cc(OC)c1OC`, the growth with RPMI-8226 leukemia was 106%; in the assay with OVCAR-8 ovarian it was 98.1%; with OVCAR-5 ovarian, 98.1%; in the assay with OVCAR-4 ovarian, 110%; in the assay with SK-OV-3 ovarian, 111%; in the assay on IGROV1 ovarian, 108%. In addition, the growth was 117% with OVCAR-3 ovarian; 106% with HS 578T breast; 101% in the assay with NCI/ADR-RES ovarian; 110% in the assay with T-47D breast; 108% in the assay with BT-549 breast; 116% with MDA-MB-435 melanoma. Further, the growth in the assay with SW-620 colon was 109%; with MCF7 breast it was 105%; in the assay on HCT-116 colon, 105%; with HCC-2998 colon, 105%; in the assay with KM12 colon, 107%.

Turning to `Cc1ccc(C)n1-c1ccsc1C(=O)NNC(=O)C(Cl)Cl`, the growth is 107% with RPMI-8226 leukemia; 106% in the assay with OVCAR-8 ovarian; 112% in the assay on OVCAR-5 ovarian; 96.9% in the assay on OVCAR-4 ovarian; 95.7% in the assay with SK-OV-3 ovarian; 108% in the assay with IGROV1 ovarian. Moreover, the growth in the assay on OVCAR-3 ovarian was 107%; with HS 578T breast it was 100%; in the assay on NCI/ADR-RES ovarian, 102%; in the assay on BT-549 breast, 112%; with MDA-MB-435 melanoma it was 98.4%; in the assay on SW-620 colon, 102%. The growth with MCF7 breast is 96.9%; in the assay with HCT-116 colon, 105%; in the assay on HCC-2998 colon, 105%; in the assay on KM12 colon, 101%.

Regarding `CCS(=O)(=O)CCCl`, the growth with RPMI-8226 leukemia is 101%; in the assay on OVCAR-8 ovarian, 104%; in the assay on OVCAR-5 ovarian, 105%; in the assay with OVCAR-4 ovarian it was 101%; in the assay with SK-OV-3 ovarian it was 104%; in the assay on IGROV1 ovarian, 107%. Further, the growth with OVCAR-3 ovarian is 116%; in the assay on HS 578T breast it was 96.4%; in the assay with NCI/ADR-RES ovarian, 105%; in the assay with BT-549 breast, 95.9%; with MDA-MB-435 melanoma it was 104%; with SW-620 colon it was 102%. The growth was 76.8% in the assay on MCF7 breast, 98.7% in the assay with HCT-116 colon, 125% with HCC-2998 colon and 99.1% with KM12 colon.

Turning to `CCOC(=O)c1[nH]c(C)c(C(C)=O)c1C`, the growth in the assay on RPMI-8226 leukemia was -7.82% (active); in the assay on OVCAR-8 ovarian, 96.1%; in the assay on OVCAR-5 ovarian, 88%; in the assay on OVCAR-4 ovarian, 86.8%; in the assay with SK-OV-3 ovarian, 101%; in the assay with IGROV1 ovarian, 102%. Besides, the growth with OVCAR-3 ovarian was 95%; in the assay with HS 578T breast it was 91.6%; in the assay on NCI/ADR-RES ovarian it was 98%; in the assay on T-47D breast it was 86.9%; in the assay with MDA-MB-435 melanoma it was 94.7%; with SW-620 colon, 99.4%. Besides, the growth is 87.1% with MCF7 breast, 90.4% in the assay with HCT-116 colon, 88.6% in the assay with HCC-2998 colon and 98.3% in the assay on KM12 colon.

Values taken from PubChem BioAssay (NCI).
